37 compounds from PubChem BioAssay (NCI) can be followed below.

This is part of a sample that, as a whole, favours compounds with a hit. Of some 83,000 tested, about 20% had one in any assay.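 For each line, cells grew in 96-well plates with the test compound present at a single concentration for 48 hours.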 The source made the active and inactive calls. The calls were made as follows: active = growth percent below 10; inactive = the rest.

This assay deals with MDA-MB-468 breast. The experiment in a line: NCI-60 one-dose screen, 48 h (100 = growth as untreated, 0 = no growth, -100 = all killed). To be noted: 10 µM unless noted.
As to `COc1ccc2c(c1)C1=NN(C(=O)CO)[C@H](c3ccc(OC(F)(F)F)cc3)[C@@H]1CC2`, the growth is 117% (inactive).
With `c1ccc2c(c1)oc1cc3c(cc12)nnc1cccn13`, the growth is 108% (inactive).
As to `COc1ccc(C2C3=C(COC3=O)N(CCO)c3cc(OC)c(OC)cc32)cc1` (configuration not stated), the growth is 110% (inactive).
Then `O=C1c2cc3c(cc2-c2c1c1ccc(F)cc1c(=O)n2CCCNCCO)OCO3`, with -70.8% (active); and `COc1ccc(-c2ccnc3c(C#N)c(Nc4ccccc4)nn23)cc1OC`, with 79.4% (inactive).
Then `N=C(N)Sc1cccc[n+]1[O-]`, with 62.4% (inactive); and `N#Cc1c(-c2ccccc2)cc(-c2ccccc2)n(CCC(=O)O)c1=O`, with 26.6% (inactive).
For `CCCCCCCCCCCCCCCCCC(=O)[O][Sn]([CH2]CCC)([CH2]CCC)[CH2]CCC`, the growth was -96.2% (active).
On to `COC1=CC2C=C(C3N(c4ccccc4)NC(=O)[C@@H]4CCCN34)C(=O)NC2C=C1` (some centres not stated), for which the growth was 114% (inactive).
Then `C/C(=N\Nc1ccc([N+](=O)[O-])cc1[N+](=O)[O-])c1ccc(Br)cc1`, with 108% (inactive).
Then `CCN(CC)CCOc1ccc(/C(=C(/C)c2ccccc2)c2ccc(OC(C)=O)cc2)cc1`, with 87.9% (inactive).
For `COc1cc(/C=N/NC(=O)c2cnn3c2NC(c2ccccc2)C3)ccc1Oc1ccccc1` (configuration not stated), the growth is 6.71% (active).
The figure for `CCCCCCNC(=O)Nc1ncnc2c1ncn2-c1ccccc1` is 105% (inactive).
Then `COc1cccc2c1C(=O)c1c(O)c3c(c(O)c1C2=O)C[C@@](O)(C(C)=O)C[C@@H]3O[C@H]1C[C@H](N)[C@H](O)[C@H](C)O1`, with -72.5% (active); and `O=CCCCOCc1ccccc1`, with 112% (inactive); and `N[C@@H](CO)C(=O)O`, with 103% (inactive).
Take `COC(=O)c1c2c(c(C)[n+]([O-])c1C)C(=O)C(NCCN1CCOCC1)=CC2=O`: the growth was 28.8% (inactive).
Then `Nc1n[nH]c2ccc([C@@H]3Nc4ccc5cn[nH]c5c4[C@H]4C5CCC(C5)[C@@H]34)cc12` (some centres not stated), with -6.84% (active); and `CCOC(=O)C1=C(C)NC(C)=C(C(=O)OCc2ccccc2)C1c1cccc(C#N)c1` (configuration not stated), with 16% (inactive); and `COc1cc2c(cc1-c1c(C)noc1C)ncc1nc(C3CC3)n([C@H](C)COC(F)F)c12`, with 46% (inactive).
On to `O=S(=O)(NCCCNc1nccc(-c2c(-c3ccccc3)nc3sccn23)n1)c1ccc(F)cc1`, for which the growth was 35.5% (inactive).
Then `O=[N+]([O-])c1ccc(-c2nnc(SCc3ccc(O)c4ncccc34)n2-c2ccccc2)cc1`, with 19.9% (inactive); and `CC(C)=CCC[C@](C)(O)[C@H]1CC[C@]2(C)[C@@H]1CC[C@@H]1[C@@]3(C)CCC(NC(=O)c4ccccc4C(=O)O)C(C)(C)[C@@H]3CC[C@]12C` (some centres not stated), with 89.4% (inactive); and `CCN(CC)CCCC(C)NC(=S)N/N=C(\C)c1ccccn1` (configuration not stated), with -7.86% (active).
Consider `O=C1c2c(c3c4ccccc4n(CCCCCCBr)c3c3[nH]c4ccccc4c23)C(=O)N1O`, for which the growth is -3.78% (active).
The figure for `CN(C)C1CCN(Cc2ccc(NC(=O)c3cncc(C#Cc4cnc(N)c5ncccc45)c3)cc2C(F)(F)F)CC1` is 67% (inactive); for `CC1=C2[C@@H](CC1)[C@]1(C)O[C@@](c3ccccc3)(C[C@H]1OC(=O)CO)[C@H]2OC(=O)/C=C/c1ccccc1` it is 91.1% (inactive); for `O=C(NNc1nc2cc(F)cc(F)c2n2cccc12)c1cnccn1` it is -10.9% (active).
For `CC(=O)O[C@H]1CC[C@]2(C)[C@H]3CC=C4[C@@H]5CC(C)(C)CC[C@]5(C(=O)NCCNCCNCCN)CC[C@@]4(C)[C@]3(C)CC[C@H]2C1(C)C`, the growth is -14.5% (active).
The figure for `CC(Cc1cccc2ccccc12)C(N)=O` (configuration not stated) is 110% (inactive); for `CCn1cc(C(=O)NN=C2CCCCCC2)c(=O)c2ccc(C)nc21` it is 85.9% (inactive).
Consider `CC[C@@H](CO)Nc1ccc2ncc(C#Cc3cncc(C(=O)Nc4ccc(CN5CCN(C)CC5)c(C(F)(F)F)c4)c3)n2n1`, for which the growth is -68.4% (active).
Then `OCC1CCC(O)C(CO)N1` (configuration not stated), with 104% (inactive); and `C#Cc1nc(Nc2cc(C)[nH]n2)c2ccccc2n1`, with -23.2% (active).
Turning to `COC(=O)/C(=C\c1ccc(OC)cc1)C(=O)N1c2ccccc2Sc2ccccc21`, the growth was 76.1% (inactive).
Then `Nc1nc(N)c2c(n1)NC(c1ccc(F)cc1)C1CCc3ccccc3C1=N2` (configuration not stated), with 5.4% (active).
For the compound `COc1ccc(C(=O)c2cc(OC)c(OC)c(OC)c2)cc1OC(=O)C(Cl)(Cl)Cl`, the growth is 35.8% (inactive).
